Screens: PubChem BioAssay, National Center for Advancing Translational Sciences (NCATS)
Shown are actives, neighbours in structure and some others; about 2.4% of the full set was active somewhere.
D2 ag-1 – agonists of human D2 dopamine receptor; activation, % at 2 µM; 340,000 tested, 0.53% active; P14416; HEK293 T-REx D2 cells, calcium flux agonist mode;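 active = activation over 3 SD above normal in the single-dose calcium agonist read, cut at about 30% in these data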
Target sequence (P14416 whole entry, looked up): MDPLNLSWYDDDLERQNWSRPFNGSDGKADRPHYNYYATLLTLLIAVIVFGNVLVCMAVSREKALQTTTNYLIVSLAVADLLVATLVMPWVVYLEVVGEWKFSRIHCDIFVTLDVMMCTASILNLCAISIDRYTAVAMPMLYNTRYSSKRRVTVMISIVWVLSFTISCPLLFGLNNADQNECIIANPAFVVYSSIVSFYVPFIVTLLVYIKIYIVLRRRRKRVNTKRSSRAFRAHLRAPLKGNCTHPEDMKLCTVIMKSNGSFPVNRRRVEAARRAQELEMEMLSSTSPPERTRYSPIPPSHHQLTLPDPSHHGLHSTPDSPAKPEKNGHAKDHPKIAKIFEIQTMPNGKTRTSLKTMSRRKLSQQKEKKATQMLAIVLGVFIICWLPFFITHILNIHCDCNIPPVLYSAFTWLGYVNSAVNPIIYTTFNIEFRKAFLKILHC
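Calcium-flux readout, 1 cycle/sec over 180 s following compound pin transfer, in inducible HEK293 Trex D2 cells (force-coupled); dopamine controls included. Positive calcium responses during this window marked compounds as potential agonists.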
D2 antag – antagonists of human D2 dopamine receptor | HEK293 TREx D2 cells, calcium flux, dopamine EC80 | inhibition, % at 10 µM | 340,000 tested, 2% active | AID 485344; in the data active = inhibition above about 30%; inactive = below that, where a call was filed
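HEK293 T-REx D2 cells, tet-induced, calcium dye no-wash. Cpd pintool add, 180 s kinetic, then EC80 DA, 180 s kinetic. Ca flux read.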
D2 PAM-1 – positive allosteric modulators of human D2 dopamine receptor; P14416; DiscoveRx D2 beta-arrestin cells, luminescence, 90 min; 100% = 57 uM dopamine signal; potentiation, % (no concentration beside the values); 360,000 tested, 0.23% active; AID 624464; in the data active = potentiation above about 50%
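D2 cells co-treated with compound plus 50 nM dopamine (EC20) for 90 min at 37 deg C to detect potentiation. Beta-arrestin recruitment was read as enzyme-fragment luminescence after 1 h at ambient temperature. Full response was set by 57 uM dopamine.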
D2 PAM-2 – D2 dopamine receptor (human) potentiation | P14416 | HEK293 T-REx D2, calcium flux, EC20 dopamine potentiation | potentiation, % at 10 µM | 340,000 tested, 0.34% active;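 active = potentiation over 3 SD above the plate norm, cut at about 30% in these data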
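Calcium flux readout, no-wash dye, 1 read/s. Inducible HEK293 Trex D2 line, overnight 30 C. Compound alone 180 s (agonist flags), then EC20 dopamine, another 180 s to score potentiation.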
D2 ag-2 – human D2 receptor agonism in beta-arrestin assay; activation, % (concentration not given with the values); DiscoveRx PathHunter D2 beta-arrestin, luminescence, 90 min; 100% = 57 uM dopamine signal; 360,000 tested, 0.084% active; in the data active = activation above about 40%
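DiscoveRx PathHunter D2 beta-arrestin cells (2,100/well) attached overnight, then compound-stimulated 90 min at 37 C in HBSS/10 mM HEPES/0.1% Tween-20 buffer; beta-galactosidase complementation read by luminescence after 1 h at ambient temperature. Dopamine 57 uM final (EC100) as control.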
Numbers stand for hits; - = inactive; . = no result given.

SMILES | D2 ag-1 | D2 antag | D2 PAM-1 | D2 PAM-2 | D2 ag-2
CCOC(=O)C1=C(COC(=O)COc2ccc(Br)cc2)NC(=O)NC1C (centres undefined) | - | 82.5 | - | - | -
CC1CCN(Cc2c(C(=O)N/N=C/c3cc(Cl)ccc3O)nnn2-c2nonc2N)CC1 | - | - | - | 30.1 | -
CCOC(=O)C1=C(C)NC2=C(C(=O)CCC2)C1c1coc2ccccc2c1=O (centres undefined) | - | - | - | - | -
COc1ccccc1NC(=O)CSc1nc2ccccc2nc1N1CC(C)OC(C)C1 (centres undefined) | - | - | - | - | -
NS(=O)(=O)c1ccc(NC(=S)Nc2ccn(Cc3cccc4ccccc34)n2)cc1 | - | 42.3 | - | - | -
N=c1c2c(-c3ccccc3)c(-c3ccccc3)n(Cc3ccco3)c2ncn1Cc1ccccc1 | - | - | - | - | -
Cc1nn2c(=O)cc(COC(=O)C(c3ccccc3)c3ccccc3)nc2s1 | - | . | . | - | .
N#CC1=C(N)S[C@H](C(=O)C23CC4CC(CC(C4)C2)C3)[C@H]1c1ccncc1 | - | - | - | 31 | -
CCOc1ccc(C2C(C#N)=C(N)SC(N)=C2C#N)c(OCC)c1 | - | 31 | - | - | -
COc1cccc(NC(=O)Cn2c(=O)n(CCc3cccc(C)c3)c(=O)c3ccccc32)c1 | . | . | . | - | .
COc1cc(-c2nc3n(n2)C(c2ccc(F)cc2)C(C(N)=O)=C(C)N3)cc(OC)c1OC (centres undefined) | - | . | . | - | .
CC(C)c1ccc(NC(=O)C2CCN(S(=O)(=O)c3ccc4c(c3)NC(=O)CO4)CC2)cc1 | - | - | - | - | -
O=C(COCc1cc(-c2cccs2)on1)NCc1cccc(Cl)c1 | - | . | . | - | .
Cc1cccc(NC(=O)C2CCC(CNS(=O)(=O)c3ccc4c(c3)CCCC(=O)N4)CC2)c1C (centres undefined) | - | . | . | - | .
Cc1c(NC(=O)c2ccc(Br)o2)cccc1-c1nc2ccccc2o1 | - | . | . | - | .
CCc1cccc(NC(=O)C2CCN(C(=O)c3cnn(-c4ccccc4)c3-n3cccc3)CC2)c1 | - | . | . | - | .
C=CCn1c(SCc2ccc(C(=O)NCCO)cc2)nc2sc(C)c(C)c2c1=O | - | - | - | 31 | -
CC(CNC(=O)c1csc2c1CCCCC2)c1ccccc1 (centres undefined) | - | . | . | - | .
CCCc1cnc2c(c1SCC(=O)N(C)c1ccccc1)c(=O)n(C)c(=O)n2C | - | . | . | - | .
Cc1ccc2nc(NC(=O)CSc3nc4c(c(=O)n3C)SC(C)C4)sc2c1 (centres undefined) | - | - | - | 32.0 | -
CN1\C(=C/C=C/C=C/C=[N+](C)C)C(C)(C)c2ccccc21 | 47 | 63 | - | - | -
Cc1ccccc1NC(=O)CSc1nc2c(oc3ccccc32)c(=O)n1Cc1ccco1 | - | . | . | - | .
O=C(NC1CCN(Cc2ccccc2)CC1)c1ccc2c(c1)OCCCO2 | - | 30 | - | - | -
COc1ccccc1/C=C\C(=O)NCC(=O)N/N=C/c1ccc(O)cc1O | - | 77 | - | - | -
CCCNC(=O)C(=O)Nc1ccc(N(C)C)cc1 | - | - | - | - | -
SMILES | D2 ag-1 | D2 antag | D2 PAM-1 | D2 PAM-2 | D2 ag-2
Cc1ccc(S(=O)(=O)Cc2nc(-c3ccc(C(=O)NCc4ccccc4F)cc3)oc2C)cc1 | - | . | . | - | .
N#Cc1ccc(CSc2nnc(NC(=O)C3CC(=O)N(c4ccc5c(c4)OCCO5)C3)s2)cc1 (centres undefined) | - | - | - | - | -
Cc1ccc(NC(=O)N2CCCc3ccccc32)cc1C | - | - | - | - | -
CCCNC(=O)CN1C(=O)CSc2ccc(S(=O)(=O)N3CCC(C)CC3)cc21 | - | . | . | - | .
Cc1ccc(NS(=O)(=O)c2ccc3c(c2)C(=O)c2ccccc2C3=O)c(C)c1 | - | - | 81 | - | -
CCOCC(=O)Nc1ccc(OCc2ccccc2)cc1 | - | - | - | - | -
COc1ccc(C2C(C(=O)NCc3ccco3)CCC(=O)N2c2ccc(OC)cc2)cc1 (centres undefined) | - | 38 | - | - | -
Cc1cc(C)c2nc(-c3ccccn3)cc(C(=O)NCc3cc(C)n(C)n3)c2c1 | - | 35 | - | - | -
COc1ccc(-c2nn(-c3ccccc3)cc2C(=O)NCCCn2ccnc2)cc1 | - | 30 | - | - | -
COc1ccccc1NC(=O)c1nnn(CC(=O)Nc2cccc(SC)c2)c1N | - | - | - | 35 | -
NS(=O)(=O)c1ccc2c(c1)C(=NO)c1cc(S(N)(=O)=O)ccc1-2 | - | - | - | - | -
CCCCOC(=O)c1ccc(NC(=O)CN2C(=O)NC3(CCCCCC3)C2=O)cc1 | - | - | - | - | -
COc1ccc(CN2Cc3cccc4c3[C@@H](CC2=O)[C@H](O)[C@H](O)C4)cc1 | - | - | - | - | -
COc1cc(NC(=O)c2cc(-c3ccco3)on2)cc(OC)c1OC | - | 33 | - | - | -
FC(F)Sc1ccc(NC(=S)NC2CCCCC2)cc1 | - | - | - | - | -
CCOc1ccc(NC(=O)CCC(=O)NNC(=O)COc2ccccc2C)cc1 | - | 36 | - | - | -
Cc1cccc(Cn2nnc3c2C(=O)c2ccccc2C3=O)c1 | - | - | 70.9 | - | -
Cn1c(SCC(=O)Nc2ccc(Cl)cc2F)nnc1-c1ccco1 | - | 40 | - | - | -
Cc1ccc(Cl)cc1-c1cc(C(=O)NCc2cc(C(F)(F)F)cc(C(F)(F)F)c2)[nH]n1 | . | . | - | . | -
CC(=O)Nc1ccc(-c2ccnc3c2CC(C)(C(=O)NCc2cccc(Cl)c2)O3)cc1 (centres undefined) | . | . | - | . | -
COc1ccc(C(=O)N(Cc2ccc(C(C)C)cc2)C2CCS(=O)(=O)C2)cc1 (centres undefined) | - | . | . | - | .
O=C(Nc1ccc(Br)cc1F)c1ncoc1-c1ccco1 | - | . | . | - | .
CCCCN(C(=O)Cc1cccc(F)c1)c1c(N)n(CCC)c(=O)[nH]c1=O | - | 36.5 | - | - | -
CC1(C)CC(=O)/C(=C(\O)CCCN2C(=O)c3ccccc3C2=O)C(=NCC(=O)O)C1 | - | - | - | - | -
CCN1CCN(C(=O)c2cc3c(s2)-c2ccccc2S(=O)(=O)C3)CC1 | - | 45 | - | - | -
SMILES | D2 ag-1 | D2 antag | D2 PAM-1 | D2 PAM-2 | D2 ag-2
COc1cc(C(=O)O/N=C2\C=CC(=O)C(C)=C2)cc(OC)c1OC | - | - | - | - | -
CCOC(=O)C1(CC2CC2)CCN(Cc2ccc3cccc(F)c3n2)CC1 | - | 65 | - | - | -
Cc1sc2ncnc(NC3CCN(Cc4ccccc4)CC3)c2c1C | - | 68 | - | - | -
CCCCN(C)CCN1C(=O)C2C(C(=O)Nc3cccc(OC)c3)C3C=CC2(O3)C1C(=O)NC1CCCCC1C (centres undefined) | - | - | - | - | -
Cc1ccc(-c2nnc(NC(=O)Cc3ccc(F)cc3)o2)c(C)c1 | - | 67 | - | - | -
COc1ccc(CCN2C(=O)CN(C3CCC(C)CC3)C(=O)C2c2ccc(OC(C)C)c(OC)c2)cc1OC (centres undefined) | - | . | . | - | .
O=C(C1COc2ccccc2O1)N1CCc2ccccc21 (centres undefined) | - | 35 | - | - | -
